Reference: PubChem BioAssay (NCATS)
Results filed as inconclusive are left out. Where a call stands in place of a potency, no number is given. The source made the active and inactive calls. Calls follow the shape of the dose curve; as a rule, active = well fitted curve in the direction sought with a large enough effect; inconclusive = small, poorly fitted or top-dose-only effect, or another doubt; inactive = no such curve, though single readings can be large; an effect the other way counts as inactive or inconclusive.

Key:
[1] = qHTS of pediatric cancer cell lines to identify multiple opportunities for drug repurposing: Primary screen for TC32 cells (AID 1347089); also: nearly all actives have a fitted effect of over 60% in size
Outline: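 Luminescent ATP read-out (CellTiter-Glo) of metabolically active TC32 cells after 48 h exposure. Concentration-response curves came from 11-point (MIPE, 0.78 nM–46 µM) or 8-point (NPC, 0.59 nM–46 µM) primary titrations; follow-up used 11 points.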

[2] = qHTS of pediatric cancer cell lines to identify multiple opportunities for drug repurposing: Primary screen for DAOY cells (AID 1347090); also: nearly all actives have a fitted effect of over 55% in size
Outline: (§1)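 Cell viability, CellTiter-Glo luminescence; 500-1,000 cells/well, 8- or 11-point titration, 48 h compound exposure at 37 degrees C, 5% CO2. Controls: DMSO neutral, bortezomib 2.3 µM final as positive.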

[3] = qHTS of pediatric cancer cell lines to identify multiple opportunities for drug repurposing: Primary screen for A673 cells (AID 1347092); also: nearly all actives have a fitted effect of over 45% in size
Outline: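 Cell viability of A673 measured by CellTiter-Glo ATP luminescence after 48 hours compound exposure. Dilution series spanned 0.78 nM to 46 µM (MIPE, 11-point) or 0.59 nM to 46 µM (NPC, 8-point); bortezomib 2.3 uM positive control.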

[4] = qHTS of pediatric cancer cell lines to identify multiple opportunities for drug repurposing: Primary screen for BT-37 cells (AID 1347094)
Outline: (§2)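 CRCs from 8- or 11-point titrations (lowest final 0.59 nM NPC, 0.78 nM MIPE). Cell viability: CellTiter-Glo after 48 h incubation, 15 min room-temperature development, luminescence imaging.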

[5] = qHTS of pediatric cancer cell lines to identify multiple opportunities for drug repurposing: Primary screen for NB-EBc1 cells (AID 1347095)
Outline: as §2

[6] = qHTS of pediatric cancer cell lines to identify multiple opportunities for drug repurposing: Primary screen for U-2 OS cells (AID 1347096); also: nearly all actives have a fitted effect of over 50% in size
Outline: (§3)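 Cells (500-1,000/well) rested 5 h, then received compounds for 48 h; metabolically active cells were measured by CellTiter-Glo luminescence. Final concentrations spanned up to 46 µM (MIPE, 11-point) or 0.59 nM-46 µM (NPC, 8-point) in primary screens, 11-point in follow-ups.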

[7] = qHTS of pediatric cancer cell lines to identify multiple opportunities for drug repurposing: Primary screen for Saos-2 cells (AID 1347097); also: nearly all actives have a fitted effect of over 40% in size
Outline: as §2

[8] = qHTS of pediatric cancer cell lines to identify multiple opportunities for drug repurposing: Primary screen for SK-N-SH cells (AID 1347098); also: nearly all actives have a fitted effect of over 65% in size
Outline: as §3

[9] = qHTS of pediatric cancer cell lines to identify multiple opportunities for drug repurposing: Primary screen for SK-N-MC cells (AID 1347093)
Outline: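 Metabolically active cells were quantified by ATP-dependent luminescence (CellTiter-Glo, 15 min at room temperature) following 48 h treatment. Cells had been plated at 500-1,000 per well and settled for 5 h beforehand.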

[10] = qHTS of pediatric cancer cell lines to identify multiple opportunities for drug repurposing: Primary screen for SJ-GBM2 cells (AID 1347091)
Outline: as §1
Potency is read from the fitted curve at half-maximal effect.

Row | Compound | Potency [1] | Potency [2] | Potency [3] | Potency [4] | Potency [5] | Potency [6] | Potency [7] | Potency [8] | Potency [9] | Potency [10]
1 | CC[C@H](C=C[C@@H](C)[C@H]1CC[C@H]2[C@@H]3CC=C4C[C@@H](O)CC[C@]4(C)[C@@H]3CC[C@]12C)C(C)C | inactive | inactive | inactive | inactive | inactive | inactive | inactive | inactive |  | 
2 | Cc1nc(C(=O)NCC(=O)O)c(O)c2ccc(Oc3ccccc3)cc12 | inactive | inactive | inactive | inactive |  | inactive |  | inactive |  | 
3 | CO[C@H]1/C=C\O[C@@]2(C)Oc3c(C)c(O)c4c(O)c(c(C=NN5CCN(C6CCCC6)CC5)c(O)c4c3C2=O)NC(=O)C(C)=CC=C[C@H](C)[C@H](O)[C@@H](C)[C@@H](O)[C@@H](C)[C@H](OC(C)=O)[C@H]1C | 0.523 µM (active) | 0.296 µM (active) | 0.0296 µM (active) | 0.001 µM (active) | 0.001 µM (active) | 2.35 µM (active) | 0.0935 µM (active) | 0.0961 µM (active) | 0.0059 µM (active) | 
4 | CN1CCN(c2cccc(Nc3nc4c(-c5ccc(S(C)(=O)=O)cc5)cccn4n3)c2)CC1 | inactive | inactive | 9.35 µM (active) |  | inactive | inactive | 18.7 µM (active) |  | 1.48 µM (active) | 
5 | CN1CCN2c3ncccc3Cc3ccccc3C2C1 (stereo unspecified) | inactive | inactive | inactive | inactive | inactive | inactive |  | inactive | inactive | 
6 | Cc1c(-c2cccc3c(CCCOc4cccc5ccccc45)c(C(=O)O)n(Cc4cccnc4)c23)c(COc2ccc(N3CCN([S+](=O)([O-])N(C)C)CC3)cc2)nn1C | inactive | 23.5 µM (active) | 23.5 µM (active) |  |  | inactive |  | inactive | 10.5 µM (active) | 
7 | CCCCC[C@H](O)C=C[C@H]1[C@H](O)CC(=O)[C@H]1CC=CCCCC(=O)O | inactive | inactive |  |  |  | inactive |  | inactive |  | inactive
8 | Cc1ccc2c(c1)C(=O)[C@]1(O)CCN(c3ccccc3)C1=N2 | inactive | inactive |  | inactive | 7.43 µM (active) | inactive | inactive |  | 20.9 µM (active) | 
9 | C[C@H]1COC2=C1C(=O)C(=O)c1c2ccc2c1CCCC2(C)C | inactive | inactive | inactive |  |  | inactive | 5.9 µM (active) | inactive |  | 
10 | Nc1[nH]nc2nnc(-c3c(-c4ccccc4)nn4ccccc34)cc12 | inactive | 2.96 µM (active) | 1.48 µM (active) | 2.73 µM (active) | 3.32 µM (active) |  | 9.35 µM (active) | 4.29 µM (active) | 0.0332 µM (active) | 
11 | CN(C)CCOc1ccc(C(=C(CCCl)c2ccccc2)c2ccccc2)cc1 | inactive | inactive | inactive | inactive |  | inactive |  | inactive | inactive | 
12 | CCOC(=O)c1c(CSc2ccccc2)n(C)c2cc(Br)c(O)c(CN(C)C)c12 | inactive | inactive | inactive |  | inactive | inactive |  |  |  | 
13 | CCCC1OC2C[C@@H]3[C@H]4CCC5=CC(=O)C=C[C@]5(C)[C@H]4C(O)C[C@]3(C)[C@]2(C(=O)CO)O1 (stereo partly specified) | inactive | inactive | inactive |  |  |  |  |  | 20.9 µM (active) | 
14 | COc1ccc2c(c1)c(C1=C(c3c[nH]c4ccccc34)C(=O)NC1=O)cn2CCCN(C)C | inactive | inactive | 23.5 µM (active) |  | 20.9 µM (active) | inactive |  | 21.5 µM (active) |  | 
15 | CN(C)c1ccc(-c2nc3ncc(Cl)c(N4CCN(CC(=O)Nc5nccs5)CC4)c3[nH]2)cc1 | inactive | inactive |  |  | 2.35 µM (active) | inactive | 14.8 µM (active) |  |  | 14.8 µM (active)
16 | CCOC(=O)[C@H](CCc1ccccc1)N[C@@H](C)C(=O)N1CCCC1C(=O)O (stereo partly specified) | inactive |  | 18.7 µM (active) | inactive |  | inactive | inactive |  | 8.33 µM (active) | inactive
17 | CCC[C@H](N[C@@H](C)C(=O)N1[C@@H]2CCCC[C@H]2C[C@H]1C(=O)O)C(=O)OCC | inactive | inactive |  |  |  | inactive |  |  | 3.32 µM (active) | 
18 | NCc1c[nH]c(=S)n1[C@H]1CCc2c(F)cc(F)cc2C1 | inactive |  | 18.7 µM (active) | 30.6 µM (active) | 23.5 µM (active) | inactive | 18.7 µM (active) |  | 10.5 µM (active) | 26.4 µM (active)
19 | Fc1ccc(C(c2ccc(F)cc2)N2CCN(CC=Cc3ccccc3)CC2)cc1 | inactive | inactive |  | inactive |  | inactive |  | inactive |  | 
20 | CN1CCc2c(n(Cc3ccc(C(=O)NO)cc3)c3ccccc23)C1 | inactive |  | 14.8 µM (active) |  | 16.6 µM (active) | inactive | inactive |  | 9.35 µM (active) | 16.6 µM (active)
21 | CON(C)C(=O)N1N=C(c2cc(F)ccc2F)S[C@]1(CCCN)c1ccccc1 | 0.0047 µM (active) |  | 0.001 µM (active) | inactive | 0.001 µM (active) | inactive | 0.001 µM (active) |  | 0.001 µM (active) | 0.001 µM (active)
22 | CC=C1C2C=C(C)CC1(N)c1ccc(=O)[nH]c1C2 (stereo unspecified) | inactive |  | inactive | inactive | inactive | inactive | inactive | inactive | inactive | inactive
23 | CCN(CC)CCCCNc1nc2cc(Cl)c(Cl)cc2nc1-c1ccc(-c2cccs2)s1 | inactive |  | 11.8 µM (active) | 27.3 µM (active) | 20.9 µM (active) |  | 18.7 µM (active) |  | 13.2 µM (active) | 10.5 µM (active)
24 | O=C1C(CCC(O)c2ccc(F)cc2)C(c2ccc(O)cc2)N1c1ccc(F)cc1 (stereo unspecified) | inactive |  | inactive | inactive |  | inactive | inactive | inactive | inactive | inactive
25 | COc1ccc(CCN(C)CCCOc2ccc(S(=O)(=O)c3[nH]c4ccccc4c3C(C)C)cc2)cc1OC | inactive | inactive |  | 19.3 µM (active) | 20.9 µM (active) | inactive |  |  |  | 
